# In PubChem BioAssay (NCI):
# This is part of a sample that, as a whole, favours compounds with a hit. Of some 83,000 tested, about 20% had one in any assay.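 In brief: 96-well plates, 48 h treatment, single concentration, percent growth endpoint.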 Unmarked numbers belong to inactive results. The source made the active and inactive calls. The calls were made as follows: active = growth percent below 10; inactive = the rest.
# Key:
# Assay in all cases: NCI-60 one-dose screen, 48 h (100 = growth as untreated, 0 = no growth, -100 = all killed)
# Settings in all cases: 10 µM unless noted
# T-47D breast = tested on: T-47D breast
# BT-549 breast = tested on: BT-549 breast
# MDA-MB-435 melanoma = tested on: MDA-MB-435 melanoma
# SW-620 colon = tested on: SW-620 colon
# MCF7 breast = tested on: MCF7 breast
# HCT-116 colon = tested on: HCT-116 colon
# HCC-2998 colon = tested on: HCC-2998 colon
# KM12 colon = tested on: KM12 colon
Structure (SMILES),growth (T-47D breast),growth (BT-549 breast),growth (MDA-MB-435 melanoma),growth (SW-620 colon),growth (MCF7 breast),growth (HCT-116 colon),growth (HCC-2998 colon),growth (KM12 colon)
O=[N+]([O-])c1ccc(-c2cc3c(Nc4ccc(Sc5nc6ccccc6s5)c(Cl)c4)ncnc3s2)cc1,37.1%,87.6%,30.8%,49.5%,16.2%,11.9%,49.7%,35.1%
COc1ccc(C(=O)/C=C/C23c4ccccc4C(c4ccccc42)C2C(=O)NC(=O)C23)cc1 (stereo not given),86.2%,97.1%,101%,110%,89%,83.2%,100%,97.3%
CCN(CC)CCCNC(=O)c1ccc(N)cc1O,107%,98.7%,117%,96.2%,96.8%,94.7%,78.8%,106%
Cc1ccc(/C(=N\N=C(N)N)c2ccccc2)cc1,23%,37.5%,0.321% (active),30.3%,5.02% (active),-66.6% (active),-3.26% (active),2.94% (active)
N#Cc1c(NC(=O)c2ccccc2I)sc2c1CCCC2,61.4%,52.2%,-4.69% (active),21%,15%,26.4%,71.6%,34.2%
Cc1ccccc1NC(=O)CN(C)C,95.6%,106%,108%,108%,97.4%,101%,116%,107%
CCN(CC)CCOC(=O)N1c2ccccc2Sc2ccccc21,94%,92.1%,98.7%,94.4%,99.5%,81.7%,102%,99.3%
CN1CCN(c2ccc(Nc3ncc(Cl)c(NC[C@@H]4CCCO4)n3)cc2)CC1,62.2%,33.3%,44%,7.44% (active),9.61% (active),4.74% (active),60.7%,9.71% (active)
N#Cc1c(N)nc2c(nnn2-c2cccc(C(F)(F)F)c2)c1N,48.1%,101%,108%,95.4%,60.1%,97.4%,102%,86.8%
Cc1cn(C2CCCCC2)c(=O)[nH]c1=O,108%,102%,108%,109%,108%,107%,112%,117%
CN1C[C@@H](c2ccc(Cl)cc2)[C@]2(NC(=S)N(c3ccccc3)C2=O)[C@@]12C(=O)NC1C=CC(Br)=C[C@H]12 (stereo not given in full),49.5%,56%,77.4%,85.2%,51.3%,27.5%,94.9%,78.5%
CN(C)CCOC(=O)Nc1ccc(Cl)cc1,101%,82%,112%,104%,94.4%,86.8%,102%,104%
O=C1C2=C(CCN(Cc3ccccc3)C2)N2CCN=C2N1Cc1ccc(C(F)(F)F)cc1,24.1%,32%,24.4%,37%,21.2%,23%,23.9%,39.4%
CN(C)CCn1cc(-c2ccc3c(Nc4ccc(CC(=O)Nc5cccc(F)c5)cc4)ncnc3c2)cn1,-39.7% [30 µM] (active),-9.36% [30 µM] (active),-71.7% [30 µM] (active),-64.2% [30 µM] (active),-56.9% [30 µM] (active),-11.9% [30 µM] (active),-91.5% [30 µM] (active),-83.6% [30 µM] (active)
Cc1nc(Nc2ccc(S(=O)(=O)Nc3cc(C)on3)cc2)c2ccccc2n1,89.1%,120%,101%,109%,91.9%,109%,107%,103%
CCOC(=O)c1sc(-c2ccc(OS(=O)(=O)c3ccc(C(C)(C)C)cc3)c(C=O)c2)nc1C,31.2%,53.6%,57.2%,19.9%,33.9%,15.2%,52.4%,17.9%
Cc1nn(Cc2ccccc2)cc1C(=O)Nc1sc2c(c1C(N)=O)CCC(=O)C2,10.5%,10.4%,16.7%,13.4%,13.6%,6.74% (active),80.6%,13.5%
Nc1c(-c2nc3ccc(Br)cc3c(=O)[nH]2)nnn1-c1ccccc1,78.3%,63.1%,72.2%,88.1%,78.7%,48.2%,80.6%,61.6%
N#C/C(=C\c1ccc(Br)cc1)n1nnc2cc(Cl)c(Cl)cc21,18%,22.5%,-18.2% (active),19.2%,6.51% (active),22.2%,35.3%,29.7%
Cc1ccc(C)c2c1C(=O)OC2=O,96.1%,104%,114%,107%,93.5%,96.4%,118%,109%
N[C@@H]1CCC[C@H]1NCCCCN1C(=O)c2cccc3cccc(c23)C1=O,86.3%,78.9%,83.3%,38%,70%,50.3%,60.1%,63.5%
CC(C)N(CCOC(=O)Nc1ccccc1Cl)C(C)C,107%,88.5%,113%,103%,104%,84.9%,102%,104%
COc1ccc(/C=C2\COc3ccc(O)cc3C2=O)cc1OC,73%,75.7%,24.4%,10.6%,27.3%,11.7%,121%,20.2%
O=C(CC1Sc2ccccc2NC1=O)NNc1ccc(F)cc1 (stereo not given),66.4%,88.6%,31%,106%,84.7%,71.6%,63.7%,77.4%
Nc1nc(Nc2ccc(Cl)cc2)nn1S(=O)(=O)c1ccc(-c2ccc(F)cc2)cc1,68.6%,108%,91%,95.5%,58.2%,75.1%,82.9%,61.2%
CCOc1ccc2nc(-c3cccc(OCC(=O)NC(C)C)c3)nc(Nc3ccc(-c4cn[nH]c4)cc3)c2c1,-25.2% (active),-44.2% (active),6.53% (active),7.06% (active),-16.8% (active),5.64% (active),24.6%,5.29% (active)
COc1ccc(-c2nc3sccn3c2/C=C/C(=O)c2c[nH]c3ccccc23)cc1,56.1%,59.1%,88.9%,100%,69.8%,69.5%,67.4%,76.8%
CCOc1cccnc1/C=N/NC(N)=S,71.8%,51.6%,58.2%,40.8%,28.8%,32.6%,52.7%,36.2%
COc1cc2c(cc1OC)-c1ccc3cc4c(cc3c1N(CCCN1CCCCC1)C2)OCO4,59.2%,40.7%,69.6%,38%,46.3%,24.6%,80.9%,48.5%
O=C(CCc1nc(-c2cccc(Cl)c2)no1)Nc1ccccn1,107%,95.7%,105%,103%,90.2%,99.1%,97.7%,98%
